Measured values: paper PMC4336329 (PLoS ONE, 2015)
Out of some 310,000 compounds screened, about 14,000 (4.5%) showed an effect of 50% or more. The effect is printed as a negative number. Only a selection was taken, and strong results are over-represented in it overall.

Biological target: human ether-à-go-go-related gene (hERG) potassium channel (human, UniProt Q12809)
Assay: primary screen, population patch clamp on CHO cells stably expressing hERG; higher = less effect of the substance
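Note: peak tail current of the secondary pulse compared with the same well before compound.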

Chain of human ether-à-go-go-related gene (hERG) potassium channel (Q12809 whole entry, looked up): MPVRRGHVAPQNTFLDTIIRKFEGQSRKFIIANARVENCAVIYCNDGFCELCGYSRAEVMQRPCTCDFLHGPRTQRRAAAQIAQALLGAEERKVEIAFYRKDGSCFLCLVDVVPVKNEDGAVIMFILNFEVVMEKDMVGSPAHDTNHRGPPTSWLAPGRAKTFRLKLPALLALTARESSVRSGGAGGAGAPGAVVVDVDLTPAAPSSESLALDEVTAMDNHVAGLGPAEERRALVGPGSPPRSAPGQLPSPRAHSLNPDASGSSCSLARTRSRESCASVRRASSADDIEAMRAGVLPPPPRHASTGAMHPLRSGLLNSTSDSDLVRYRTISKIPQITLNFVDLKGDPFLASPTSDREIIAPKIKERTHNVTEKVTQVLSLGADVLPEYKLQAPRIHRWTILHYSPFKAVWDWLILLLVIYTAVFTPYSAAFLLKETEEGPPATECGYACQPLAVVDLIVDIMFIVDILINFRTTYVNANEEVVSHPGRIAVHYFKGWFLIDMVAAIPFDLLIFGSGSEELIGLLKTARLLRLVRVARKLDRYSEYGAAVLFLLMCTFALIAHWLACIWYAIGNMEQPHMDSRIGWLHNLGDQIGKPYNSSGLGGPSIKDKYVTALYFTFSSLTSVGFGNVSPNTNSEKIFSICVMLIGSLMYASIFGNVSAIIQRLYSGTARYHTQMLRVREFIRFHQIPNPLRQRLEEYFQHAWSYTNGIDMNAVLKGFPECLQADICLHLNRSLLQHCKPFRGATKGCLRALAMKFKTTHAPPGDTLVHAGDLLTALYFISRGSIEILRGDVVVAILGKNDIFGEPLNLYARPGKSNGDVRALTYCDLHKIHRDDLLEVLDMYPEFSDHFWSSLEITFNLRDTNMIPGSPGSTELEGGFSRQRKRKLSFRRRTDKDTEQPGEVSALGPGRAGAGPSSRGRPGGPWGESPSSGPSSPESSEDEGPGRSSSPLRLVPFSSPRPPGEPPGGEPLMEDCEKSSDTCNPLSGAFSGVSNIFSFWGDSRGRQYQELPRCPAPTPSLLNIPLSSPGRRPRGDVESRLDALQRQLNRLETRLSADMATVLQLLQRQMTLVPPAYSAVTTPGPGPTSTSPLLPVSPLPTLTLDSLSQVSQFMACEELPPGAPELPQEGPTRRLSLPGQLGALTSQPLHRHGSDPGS

Compared with `COc1ccc(C(c2nnnn2C2CCCCC2)N2CCN(c3ccccc3F)CC2)cc1` (stereo not drawn), `Cn1nc(C(=O)NC2CCCCC2)c2c1-c1ccccc1SC2` is lower in “hERG current change (%, negative = inhibition) at 10uM” value: 12.8% for the first, -3.08% for the second.

First: Cc1csc2ncc(C(=O)N3CCc4ccccc43)c(=O)n12
Second: Cc1c(OCC(=O)NCCN2CCOCC2)ccc2c1oc(=O)c1ccccc12
The “hERG current change (%, negative = inhibition) at 10uM” value of the first is higher: 15.1% for the first, -59.6% for the second.

First: C=CCn1c(COc2cccc3ccc(C)nc23)nnc1SCC(=O)OC
Second: CCOc1ccc(C(=O)OCc2nnc(-c3cccs3)o2)cc1OC
The “hERG current change (%, negative = inhibition) at 10uM” value of the first is higher: -0.175% for the first, -54.9% for the second.

First: CCOC(=O)Cn1nc(C)c(NC(=O)COc2ccc(C)c(C)c2)c1C
Second: Cc1c(C)c2ccc(OCC(=O)NCCN3CCOCC3)c(C)c2oc1=O
The “hERG current change (%, negative = inhibition) at 10uM” value of the first is higher: 12.2% for the first, 1.61% for the second.

First: O=S(=O)(Nc1cccc(F)c1)c1cccc2nsnc12
Second: COc1ccc(C)cc1S(=O)(=O)Nc1ccc(F)cc1
The “hERG current change (%, negative = inhibition) at 10uM” value of the first is higher: 3.21% for the first, -1.24% for the second.

Compared with `CCOc1ccc(-c2nnc(-c3cccs3)o2)cc1OCC`, `O=C(OCc1nnc(-c2cccs2)o1)c1cccnc1Cl` is higher in “hERG current change (%, negative = inhibition) at 10uM” value: 1.32% for the first, 4.2% for the second.

First: COc1cc(OC)c(S(=O)(=O)NC(C)C)cc1S(=O)(=O)NC(C)C
Second: CCOc1ccc(S(N)(=O)=O)cc1-c1nc2c(C(C)(C)C)nn(C)c2c(=O)[nH]1
The “hERG current change (%, negative = inhibition) at 10uM” value of the first is lower: 2.64% for the first, 10.9% for the second.

Compared with `Cc1ccc(NC(=O)c2ccc3nccnc3c2)c(C)c1`, `COc1cc(NC(=S)NC(=O)c2ccccc2C)ccc1NC(=O)c1cccs1` is higher in “hERG current change (%, negative = inhibition) at 10uM” value: -2.58% for the first, -1.24% for the second.

Compared with `CCCCc1cc(=O)oc2c(C)c(OCC(=O)NCCN3CCOCC3)ccc12`, `CCCc1cc(=O)oc2c(C)c(OCC(=O)NCCN3CCOCC3)ccc12` is higher in “hERG current change (%, negative = inhibition) at 10uM” value: -82.1% for the first, -31.6% for the second.

Going from `Cc1c(OCC(=O)NCCCN2CCOCC2)ccc2c1oc(=O)c1ccccc12` to `CCc1cc(=O)oc2c(C)c(OCC(=O)NCCN3CCOCC3)ccc12`, the “hERG current change (%, negative = inhibition) at 10uM” value rises from -46.6% to -0.348%.

First: Cn1c(SCc2ccccc2C#N)nnc1-c1ccncc1
Second: COC(=O)c1cccc(CSc2nnc(-c3ccco3)n2-c2ccccc2)c1
The “hERG current change (%, negative = inhibition) at 10uM” value of the first is higher: 7.11% for the first, -33.9% for the second.

First: CSc1ccccc1NC(=O)CN(C)C(=O)CCc1c[nH]c2ccccc12
Second: O=C(N/N=C\c1ccccn1)c1ccccc1O
The “hERG current change (%, negative = inhibition) at 10uM” value of the first is lower: 0.0989% for the first, 11% for the second.

Going from `CCOc1ccc(Br)cc1C(=O)N/N=C/c1ccccn1` to `O=C(N/N=C/c1ccccn1)c1cc(Br)ccc1O`, the “hERG current change (%, negative = inhibition) at 10uM” value falls from -40.8% to -54.9%.

Compared with `O=C(CCCC(=O)N/N=C\c1ccccn1)N/N=C\c1ccccn1`, `O=C(N/N=C/c1ccccn1)c1ccccc1` is higher in “hERG current change (%, negative = inhibition) at 10uM” value: 2.44% for the first, 2.75% for the second.

Going from `O=C(N/N=C/c1ccccn1)C1CC1` to `CC1CCC(NC(=O)c2nn(C)c3c2CSc2ccccc2-3)CC1` (stereo not drawn), the “hERG current change (%, negative = inhibition) at 10uM” value rises from -69.4% to 3.11%.

Compared with `C=CCNc1nnc(Cc2ccc(C(C)C)cc2)c(=O)[nH]1`, `CSc1nc(O)c(C(c2ccc(OC(C)C)cc2)c2c(O)nc(SC)[nH]c2=O)c(=O)[nH]1` is higher in “hERG current change (%, negative = inhibition) at 10uM” value: -0.924% for the first, 16.9% for the second.

First: CC(C)(C)c1ccc(-c2noc(CCC(N)=O)n2)cc1
Second: CC(C)CC(C(=O)NCC1CCCO1)N(C(=O)Cn1nnc(-c2ccc(F)cc2)n1)c1cccc(C(F)(F)F)c1 (stereo not drawn)
The “hERG current change (%, negative = inhibition) at 10uM” value of the first is lower: -11% for the first, -0.701% for the second.

Compared with `Cc1ccc(NC(=O)C2CCN(S(=O)(=O)c3c(C)n[nH]c3C)CC2)nc1`, `CC1CCCN(C(=O)c2nn(C)c3c2CSc2ccccc2-3)C1` (stereo not drawn) is higher in “hERG current change (%, negative = inhibition) at 10uM” value: -23% for the first, -11.7% for the second.

Going from `CC1CCCCN1CCCNC(=O)c1nn(C)c2c1CS(=O)(=O)c1ccccc1-2` (stereo not drawn) to `CC1CCCN(CCCNC(=O)c2nn(C)c3c2CS(=O)(=O)c2ccccc2-3)C1` (stereo not drawn), the “hERG current change (%, negative = inhibition) at 10uM” value falls from -8.49% to -39.8%.

Going from `CC1CCCCN1CCCNC(=O)c1nn(C)c2c1CSc1ccccc1-2` (stereo not drawn) to `CC1CCCN(CCCNC(=O)c2nn(C)c3c2CSc2ccccc2-3)C1` (stereo not drawn), the “hERG current change (%, negative = inhibition) at 10uM” value falls from -67.1% to -72.5%.

First: Cn1nc(C(=O)NCCCN2CCCCC2)c2c1-c1ccccc1S(=O)(=O)C2
Second: Cn1nc(C(=O)NCCCN2CCCCC2)c2c1-c1ccccc1SC2
The “hERG current change (%, negative = inhibition) at 10uM” value of the first is higher: -0.878% for the first, -66% for the second.

Going from `CSc1n[nH]c(NCc2cccs2)n1` to `CC(Sc1nnnn1-c1ccc(O)cc1)C(=O)NC1CCCCC1C` (stereo not drawn), the “hERG current change (%, negative = inhibition) at 10uM” value falls from 8.8% to -9.23%.

In the case of `CC(=O)C1=C(O)C(=O)N(c2ccc(S(=O)(=O)Nc3nccs3)cc2)C1c1ccc([N+](=O)[O-])cc1` (stereo not drawn), the “hERG current change (%, negative = inhibition) at 10uM” value was 10.6%.
